Test results taken from PubChem BioAssay (Tox21).
“And” between values parts separate entries of the source, which are not always exact repeats. Equal entries are not always repeated. Records with an inconclusive call do not appear. A call without a number means that no potency is given here. The source made the active and inactive calls. Unless noted, the call rests on the fitted dose curve; in most records, active means well fitted curve in the direction sought with a large enough effect in the repeat runs; inconclusive means weak or mixed curves; inactive means no such curve, though single readings can be large; an effect the other way counts as inactive or inconclusive.

Key:
[1] = qHTS assay to identify small molecule agonists of the peroxisome proliferator-activated receptor delta (PPARd) signaling pathway - cell viability counter screen (AID 743211); details: PPARd-bla HEK293H viability, CellTiter-Glo luminescence, 17 h; series mostly up to 62.6 µM; further: nearly all actives have a fitted effect of over 55% in size; further: potency means the concentration at half of the fitted maximal effect
In short: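 Counter screen for cytotoxicity run in parallel with the PPARd reporter screen. Beta-lactamase reporter HEK293H cells exposed to compounds 17 h; ATP-based CellTiter-Glo luminescence quantified viability.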

[2] = qHTS assay to identify small molecule antagonists of the peroxisome proliferator-activated receptor delta (PPARd) signaling pathway - cell viability counter screen (AID 743213); details: PPARd-bla HEK293H viability, CellTiter-Glo luminescence, 17 h; series mostly up to 62 µM; further: nearly all actives have a fitted effect of over 50% in size
In short: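 In this counter screen, HEK293H cells carrying a UAS-beta-lactamase reporter are co-treated with test compounds and 300 nM L165041 (final) for 17 h at 37 C; cell viability is quantified by CellTiter-Glo luminescence.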

[3] = qHTS assay to identify small molecule antagonists of the farnesoid-X-receptor (FXR) signaling pathway - cell viability counter screen (AID 743221; active means well fitted cell-killing curve with a large enough effect in the repeat runs, not every such curve was filed as active; further: nearly all actives have a fitted effect of over 50% in size); details: FXR-bla HEK293T viability, CellTiter-Glo luminescence, 16 h; series mostly up to 62.6 µM
In short: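 Multiplexed counter screen: viability of FXR-bla HEK 293T cells under agonist stimulation by chenodeoxycholic acid (50 uM, final) and test compound for 16 h at 37 C, measured by CellTiter-Glo luminescence in the reporter wells.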

[4] = target: Vitamin D3 receptor (Homo sapiens) (UniProt P11473); experiment: qHTS assay to identify small molecule agonists of the vitamin D receptor (VDR) signaling pathway (AID 743222; calls by dose curve); details: HEK293T VDR-UAS-bla, beta-lactamase FRET ratio, 16 h; series mostly up to 63.5 µM
In short: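 VDR-bla cells were seeded, left 4 h, treated with compounds in DMSO for 16 h, incubated 2 h at RT with B/G FRET substrate, and read for fluorescence.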

[5] = target: Vitamin D3 receptor (Homo sapiens) (UniProt P11473); experiment: qHTS assay to identify small molecule antagonists of the vitamin D receptor (VDR) signaling pathway (AID 743223; active means well fitted inhibition curve with a large enough effect in the signal ratio in the repeat runs, not every such curve was filed as active; the % refers to the signal ratio); details: VDR-UAS-bla HEK293T, beta-lactamase FRET ratio, 16 h; series mostly up to 61 µM
In short: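 Cells carrying a VDR-driven beta-lactamase reporter (VDR-bla) were co-treated with compound and 3 nM final 1alpha,25-dihydroxyvitamin D3 for 16 h at 37C; reporter activity was measured as FRET substrate fluorescence after 2 h at room temperature.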

[6] = qHTS assay to identify small molecule agonists of the vitamin D receptor (VDR) signaling pathway - cell viability counter screen (AID 743224); details: VDR-bla HEK293T viability, CellTiter-Glo luminescence, 16 h; series mostly up to 62.6 µM; further: nearly all actives have a fitted effect of over 50% in size
In short: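 Here cell health was gauged by luminescent ATP detection (CellTiter-Glo, 30 min RT) in VDR-bla cells that had been incubated with test compounds for 16 h at 37C and 5% CO2.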

[7] = qHTS assay to identify small molecule antagonists of the vitamin D receptor (VDR) signaling pathway - cell viability counter screen (AID 743225); details: VDR-bla HEK293T viability, CellTiter-Glo luminescence, 16 h; series mostly up to 61 µM; further: nearly all actives have a fitted effect of over 50% in size
In short: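 HEK293T VDR-bla; cpd + 1a,25-(OH)2D3 3 nM final, 16 h 37C/5% CO2; B/G FRET substrate 2 h RT; then CellTiter-Glo 30 min RT, luminescence.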

[8] = qHTS assay to identify small molecule agonists of the NFkB signaling pathway (AID 1159509; active means well fitted curve in the direction sought with a large enough effect in the signal ratio in the repeat runs, not every such curve was filed as active; the % refers to the signal ratio); details: NFkB-bla ME-180 cells, beta-lactamase FRET ratio, 5 h; series mostly up to 61 µM
In short: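 NFkB-bla ME-180 cells with a beta-lactamase reporter under an NF-kB response element were plated overnight, treated with compounds in DMSO for 5 hr at 37 C, then loaded with FRET substrate for 1.5 hr at room temperature.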

[9] = qHTS assay to identify small molecule agonists of the NFkB signaling pathway - cell viability counter screen (AID 1159515; calls by dose curve; further: nearly all actives have a fitted effect of over 55% in size); details: NFkB-bla ME-180 viability, CellTiter-Glo luminescence, 5 h; series mostly up to 61 µM
In short: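 5 hr compound treatment of NFkB-bla ME-180 cells (2,000/well, seeded overnight beforehand), followed by reporter substrate for 1.5 hr. CellTiter-Glo added afterward; luminescence after 30 min RT.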

[10] = qHTS assay to identify small molecule agonists of the endoplasmic reticulum stress response signaling pathway - cell viability counter screen (AID 1159517; calls by dose curve); details: ESRE-bla HeLa viability, CellTiter-Glo luminescence, 5 h; series mostly up to 61 µM
In short: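 Counter-screen wells were identical to the reporter wells. Cells were plated at 1,500 per well and dosed for 5 hr, then read for luminescence 30 min after CellTiter-Glo addition.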

[11] = qHTS assay to identify small molecule antagonists of the retinoid-related orphan receptor gamma (ROR-gamma) signaling pathway - cell viability counter screen (AID 1159520); details: Tet-on RORgamma CHO cells viability, ATP luminescence, 16 h; series mostly up to 92.4 µM; further: nearly all actives have a fitted effect of over 50% in size
In short: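 Tet-on ROR gamma CHO cells were given compounds for 2 hr, then doxycycline hyclate at 1 uM final, and incubated 16 hr at 37 C. Viability was measured as ATP content by CellTiter-Glo luminescence.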

[12] = target: Nuclear receptor ROR-gamma (Homo sapiens) (UniProt P51449); experiment: qHTS assay to identify small molecule antagonists of the retinoid-related orphan receptor gamma (ROR-gamma) signaling pathway (AID 1159521; further: nearly all actives have a fitted effect of over 50% in size; further: potency means the concentration at half of the fitted maximal effect); details: Tet-on RORgamma CHO cells, RORE-luciferase, 16 h; series mostly up to 92.4 µM
In short: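 Cells were plated, rested 4 h at 37 C, exposed to compounds for 2 h, then given 1 uM final doxycycline hyclate to induce RORγ expression. After 16 h, ONE-Glo luminescence from the ROR response element reporter was measured.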

[13] = qHTS assay to identify small molecule agonists of the AP-1 signaling pathway - cell viability counter screen (AID 1159525; calls by dose curve; further: nearly all actives have a fitted effect of over 55% in size); details: ME-180 AP-1-bla cells viability, ATP luminescence, 5 h; series mostly up to 76.8 µM
In short: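 AP-1-bla ME-180 cells in Opti-MEM with 0.5% dialyzed FBS, compound exposure 5 h at 37 C in 15-point titration. Viability read in the same wells as ATP content by CellTiter-Glo luminescence, normalised to tetra-n-octylammonium bromide and DMSO controls.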

[14] = qHTS assay to identify small molecule agonists of the AP-1 signaling pathway (AID 1159526; calls by dose curve); details: ME-180 (cervical carcinoma) AP-1-bla reporter, beta-lactamase FRET ratio, 5 h; series mostly up to 76.8 µM
[15] = target: Peroxisome proliferator-activated receptor delta (Homo sapiens) (UniProt Q03181); experiment: qHTS assay to identify small molecule agonists of the peroxisome proliferator-activated receptor delta (PPARd) signaling pathway (AID 743212; calls by dose curve); details: HEK293H PPARd-UAS-bla, beta-lactamase FRET ratio, 17 h; series mostly up to 62.6 µM
In short: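 Quantitative high-throughput agonist screen in a HEK293H beta-lactamase reporter line under UAS control. Compounds in DMSO, at 37 C. Fluorescence read after 2 h with FRET substrate at room temperature.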

[16] = target: Peroxisome proliferator-activated receptor delta (Homo sapiens) (UniProt Q03181); experiment: qHTS assay to identify small molecule antagonists of the peroxisome proliferator-activated receptor delta (PPARd) signaling pathway (AID 743215; active means well fitted inhibition curve with a large enough effect in the signal ratio in the repeat runs, not every such curve was filed as active; the % refers to the signal ratio;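 further: cells stimulated with agonist L165041 at 300 nM final during compound exposure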); details: HEK293H PPARd-UAS-bla, beta-lactamase FRET ratio, antagonist, 17 h; series mostly up to 62 µM
In short: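 With L165041 present at 300 nM final, compounds were incubated 17 h at 37 C on PPARd UAS-bla HEK293H cells. A FRET-based beta-lactamase substrate was then applied for 2 h at room temperature and fluorescence intensity recorded.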

[17] = qHTS assay to identify small molecule agonists of the farnesoid-X-receptor (FXR) signaling pathway - cell viability counter screen (AID 743218); details: FXR-bla HEK293T viability, CellTiter-Glo luminescence, 16 h; series mostly up to 62.6 µM; further: nearly all actives have a fitted effect of over 45% in size
In short: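 After 16 h at 37 C with test compounds, FXR-bla HEK 293T cells were given LiveBLAzer B/G substrate for 2 h at RT and then CellTiter-Glo; luminescence was taken after 30 min.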

[18] = qHTS assay to identify small molecule agonists of the endoplasmic reticulum stress response signaling pathway (AID 1159516; active means well fitted activation curve with a large enough effect in the signal ratio in the repeat runs, not every such curve was filed as active; the % refers to the signal ratio); details: ESRE-bla HeLa, ER stress beta-lactamase reporter, 5 h; series mostly up to 61 µM
In short: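 Reporter HeLa cells (ESRE-beta-lactamase) underwent 5 hr compound incubation at 37 C and 5% CO2 in quantitative HTS format. Detection followed 2 hr of FRET substrate loading at room temperature.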

[19] = target: Bile acid receptor (Homo sapiens) (UniProt Q96RI1); experiment: qHTS assay to identify small molecule antagonists of the farnesoid-X-receptor (FXR) signaling pathway (AID 743217; active means well fitted inhibition curve with a large enough effect in the signal ratio in the repeat runs, not every such curve was filed as active; the % refers to the signal ratio); details: HEK293T FXR-UAS-bla, beta-lactamase ratio, CDCA-stimulated, 16 h; series mostly up to 62.6 µM
In short: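 In this cell-based antagonist screen, inhibition of CDCA-driven (50 uM final) UAS-beta-lactamase expression in HEK 293T cells was measured by FRET fluorescence following 16 h compound exposure at 37 °C.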

[20] = target: Bile acid receptor (Homo sapiens) (UniProt Q96RI1); experiment: qHTS assay to identify small molecule agonists of the farnesoid-X-receptor (FXR) signaling pathway (AID 743220; active means well fitted activation curve with a large enough effect in the signal ratio in the repeat runs, not every such curve was filed as active; the % refers to the signal ratio); details: HEK293T FXR-UAS-bla, beta-lactamase FRET ratio, 16 h; series mostly up to 62.6 µM
In short: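 Beta-lactamase reporter under UAS control in GeneBLAzer FXR HEK 293T cells (5000/well) measured with LiveBLAzer FRET substrate after 2 h at room temperature. Compound exposure lasted 16 h at 37C.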

Sequence of Vitamin D3 receptor (Homo sapiens) (P11473 whole entry, looked up): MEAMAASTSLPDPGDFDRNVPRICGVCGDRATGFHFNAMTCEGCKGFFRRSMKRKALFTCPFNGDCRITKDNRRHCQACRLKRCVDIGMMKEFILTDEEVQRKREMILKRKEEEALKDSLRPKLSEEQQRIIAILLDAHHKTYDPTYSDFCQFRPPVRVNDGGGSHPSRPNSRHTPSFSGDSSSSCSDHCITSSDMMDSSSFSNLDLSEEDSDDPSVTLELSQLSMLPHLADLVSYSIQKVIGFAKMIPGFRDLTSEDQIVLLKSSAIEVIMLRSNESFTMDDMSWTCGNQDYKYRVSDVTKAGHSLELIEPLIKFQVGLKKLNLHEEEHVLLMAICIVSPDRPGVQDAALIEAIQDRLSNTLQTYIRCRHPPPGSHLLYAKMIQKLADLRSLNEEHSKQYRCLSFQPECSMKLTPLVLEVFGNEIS
Sequence of Bile acid receptor (Homo sapiens) (Q96RI1 whole entry, looked up): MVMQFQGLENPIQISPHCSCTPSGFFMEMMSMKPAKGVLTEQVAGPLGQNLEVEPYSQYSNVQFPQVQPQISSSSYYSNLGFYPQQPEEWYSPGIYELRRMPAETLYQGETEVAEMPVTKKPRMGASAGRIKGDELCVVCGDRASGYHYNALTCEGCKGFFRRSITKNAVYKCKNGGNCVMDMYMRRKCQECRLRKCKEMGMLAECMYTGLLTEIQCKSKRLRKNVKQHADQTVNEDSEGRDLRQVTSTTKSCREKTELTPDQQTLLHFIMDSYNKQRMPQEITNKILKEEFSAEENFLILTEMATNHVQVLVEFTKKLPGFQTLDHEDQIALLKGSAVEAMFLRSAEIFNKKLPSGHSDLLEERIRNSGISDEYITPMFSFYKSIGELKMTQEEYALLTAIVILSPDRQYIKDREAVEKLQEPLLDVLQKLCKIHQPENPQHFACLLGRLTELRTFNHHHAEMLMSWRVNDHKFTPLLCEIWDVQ
Sequence of Peroxisome proliferator-activated receptor delta (Homo sapiens) (Q03181 whole entry, looked up): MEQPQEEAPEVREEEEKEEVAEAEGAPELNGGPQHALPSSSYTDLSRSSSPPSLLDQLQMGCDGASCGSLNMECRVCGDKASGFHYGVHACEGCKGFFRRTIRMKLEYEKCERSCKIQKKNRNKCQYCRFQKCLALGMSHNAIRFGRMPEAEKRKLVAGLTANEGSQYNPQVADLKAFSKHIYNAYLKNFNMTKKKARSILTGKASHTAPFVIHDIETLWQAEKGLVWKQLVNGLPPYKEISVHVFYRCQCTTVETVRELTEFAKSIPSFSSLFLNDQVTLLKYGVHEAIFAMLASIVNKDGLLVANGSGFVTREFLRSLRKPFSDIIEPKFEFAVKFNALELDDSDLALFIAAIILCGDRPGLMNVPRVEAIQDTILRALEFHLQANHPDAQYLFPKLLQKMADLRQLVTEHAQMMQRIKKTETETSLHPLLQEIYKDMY

SMILES	Potency [1]	Potency [2]	Potency [3]	outcome [4]	outcome [5]	Potency [6]	Potency [7]	outcome [8]	Potency [9]	Potency [10]	Potency [11]	Potency [12]	Potency [13]	outcome [14]	Potency [15]	Potency [16]	Potency [17]	outcome [18]	Potency [19]	outcome [20]
CCOCN(C(=O)CCl)c1c(C)cccc1CC	41.2 µM (active)	inactive	inactive	inactive	inactive	inactive	inactive	inactive	inactive	inactive	inactive	45.9 µM (active) and 27.3 µM (active)	inactive	inactive						
C=CC(=O)OCCO	inactive	inactive	inactive	inactive	inactive	inactive	inactive	inactive		inactive	inactive	inactive	inactive	inactive	inactive	inactive	inactive	inactive		
CC1(C)C(C=C(Cl)Cl)C1C(=O)OC(C#N)c1cccc(Oc2ccccc2)c1 (centres undefined)	inactive	inactive	inactive	inactive	inactive	inactive	inactive	inactive	inactive	inactive	inactive		inactive	inactive			inactive	inactive		
Cc1cccc(N)c1N	inactive		inactive	inactive		inactive	inactive	inactive	inactive	inactive	inactive		inactive	inactive			inactive	inactive	inactive	inactive
Cc1ccc2c(c1N)C(=O)c1ccccc1C2=O	inactive	inactive	inactive			inactive	inactive	inactive	inactive	inactive	inactive		inactive	inactive	inactive		inactive			inactive
O=C(NC(=O)c1c(F)cccc1F)Nc1ccc(Cl)cc1	inactive	inactive	inactive	inactive	inactive	inactive	inactive	inactive	inactive	inactive	inactive	inactive	inactive	inactive	inactive		inactive		inactive	inactive
c1ccc(-c2cccc(-c3ccccc3)c2)cc1	inactive	inactive	inactive			inactive	inactive	inactive	inactive	inactive	inactive		inactive	inactive			inactive	inactive	inactive	inactive
CC(C)NC(C)C	inactive	inactive	inactive	inactive	inactive	inactive	inactive	inactive		inactive	inactive	inactive	inactive	inactive	inactive	inactive	inactive	inactive		
CCCCOCCOP(=O)(OCCOCCCC)OCCOCCCC		inactive	inactive	inactive	inactive	inactive		inactive	inactive	inactive	inactive		inactive	inactive	inactive		inactive	inactive		
c1ccc(N=Nc2ccccc2)cc1	inactive	inactive	inactive	inactive	inactive	inactive	inactive	inactive	inactive	inactive	inactive		inactive	inactive			inactive	inactive		
